# Tau fibril ThT: tau fibrillization inhibition (ThT binding). P10636. recombinant tau K18 P301L, heparin-induced fibrillization, ThT fluorescence. Potency, µM (top dose mostly 57.4 µM), for the others: top-dose activity, negative = inhibition, hits mostly inhibitors. 270,000 compounds, 2.1% hits; also: nearly all actives have a fitted effect of over 55% in size
# Target sequence (P10636 561-689 P618L limits assumed): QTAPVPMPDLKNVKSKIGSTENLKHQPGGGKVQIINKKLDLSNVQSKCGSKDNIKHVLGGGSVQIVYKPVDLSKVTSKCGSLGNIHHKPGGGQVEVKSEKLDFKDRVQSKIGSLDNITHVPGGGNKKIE
#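 ThT emission at 510 nm, taken 1 hr after adding 30 uM dye, quantifies aggregates formed when 20 uM heparin acts on human tau K18 P301L for 6 hr at 37 C.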
# PLK1 PBD inh: blocks phosphopeptide binding to human PLK1 polo-box domain; P53350; Plk1 PBD binding of FITC phosphopeptide, fluorescence polarization; Potency, µM, inactives show max response, negative = inhibition, actives largely listed as inhibitors; 360,000 compounds, 2.8% hits; also: series mostly up to about 57 µM; nearly all actives have a fitted effect of over 65% in size
# Sfp PPTase inh: blocks B. subtilis Sfp PPTase activity; Q9F4F7; 310,000 compounds, 3.5% hits; Biochemical Sfp PPTase activity, qHTS; Potency, µM, inactives show largest response in the series, negative = inhibition, hits mostly inhibitors;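 also: the enzyme is Sfp with the accession as filed and its product quenches rhodamine fluorescence; 0% = enzyme reaction without inhibitor and -100% = no enzyme wells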
#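 Fluorescence-quenching assay: 15 nM Sfp-PPTase preincubated 15 min at room temperature with compound, then 5 uM rhodamine-CoA and 12.5 uM BHQ-2-labelled YbbR peptide added. Fluorescence (ex 525/em 598 nm) read at start and after 30 min; difference gives rate.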
# Tau fluor cs: counter-screen for tau fibril formation inhibitors; tau K18 P301L Alexa594 fluorescence, heparin fibrillization; Potency, µM (top dose mostly 57.7 µM), inactives show at the top dose activity change, negative = decrease; 280,000 compounds, 0.93% hits; also: nearly all actives have a fitted effect of over 55% in size
#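 Human tau K18 P301L (15 uM unlabeled, 0.24 uM Alexa 594-labeled) in 100 mM sodium acetate pH 7 with 20 uM heparin, 6 hr at 37 C. ThT 30 uM added, 1 hr ambient; Alexa 594 FP and total fluorescence read at 555/632 nm.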
# Tau FP inhib: tau fibrillization inhibition (FP); Potency, µM (highest dose often 57.7 µM), for the others: at the top dose activity, negative = inhibition, usual class: inhibitors; P10636; 280,000 compounds, 0.39% hits; K18 P301L tau heparin fibrillization, Alexa594 FP, 6 h; also: nearly all actives have a fitted effect of over 55% in size
#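 Human K18 P301L fragment (15 uM unlabeled plus 0.24 uM Alexa 594-labeled) in 100 mM sodium acetate pH 7 with compound, aggregation induced by 20 uM heparin for 6 hr at 37 C. ThT (30 uM) added for 1 hr, then Alexa 594 FP read.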
# VDR inh: blocks the human vitamin D receptor; VDR-SRC2-3 peptide fluorescence polarization, 2 h; 400,000 compounds, 0.93% hits; P11473; Potency, µM, for inactives: max response, negative = inhibition, actives largely listed as inhibitors
#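 Fluorescence polarization assay of small-molecule disruption of VDR binding to coregulator peptide SRC2-3. Compounds and controls pin-transferred, then read after 2 h incubation at ambient room temperature.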
# Numbers without * were called inactive; ? = inconclusive; · = not tested or not shown; [ ] = remark or other dose. Rows were chosen to be rich in hits. Some 6% of all compounds tested hit in one or more screens of this group. Calls follow the shape of the dose curve; as a rule, active = well fitted curve in the direction sought with a large enough effect; inconclusive = small, poorly fitted or top-dose-only effect, or another doubt; inactive = no such curve, though single readings can be large; an effect the other way counts as inactive or inconclusive. Unless noted, % is scaled to controls: 0 for no effect and ±100 for the full control effect; potency is read from the fitted curve at half-maximal effect.
SMILES,Tau fibril ThT,PLK1 PBD inh,Sfp PPTase inh,Tau fluor cs,Tau FP inhib,VDR inh
CCCC[C@@H]1Cc2[nH][nH]c(=O)c2[C@@H](c2ccc(Cl)cc2)O1,·,-22%,·,·,·,·
CCc1nnc2n1N=C(c1ccc(Br)cc1)CS2,·,-13%,0%,·,·,3%
CCCCC[C@@H](C)N1C[C@@H](COCc2ccccc2)Oc2cc(N3CC[C@@H](N(C)C)C3)ccc2S1(=O)=O,·,-8%,·,·,·,·
C=C1C2c3ccccc3C(CC2(C)O[Si](C)(C)C)N1C(=O)OC (stereo not given),9%[11.5 µM],·,-1%,2%[11.6 µM],4%[11.6 µM],·
CC(=O)c1ccc(NC(=O)C(Cc2ccccc2)n2cccc2)cc1 (stereo not given),·,13µM*,12%,-2%,-8%,?
COc1ccc(C[C@@H]2CN3C(=NC[C@@H]3C)N2C[C@H](C)NC(=O)CCC2CCCCC2)cc1,-16%,-8%,50µM*,4%,10%,-5%
O=C1C([N+](=O)[O-])=C(O)c2cccc3cccc1c23,·,·,8.9µM*,·,·,·
O=C(Nc1cccc(Cl)c1)c1cc2c(=O)[nH]c3ccccc3c2s1,?,·,·,?,?,1%
CCC(c1nnnn1CCOC)N1CCN(c2nc3ccccc3s2)CC1 (stereo not given),-4%,-3%,9%,2%,-3%,4%
COc1cc(C2NC(=O)c3c(sc4c3CCN(C)C4)N2)ccc1OC(=O)c1ccccc1 (stereo not given),13µM*,·,·,-14%,-6%,-3%
Cc1nc2ccc(NC(=O)c3cc([N+](=O)[O-])cc([N+](=O)[O-])c3Cl)cc2s1,0%,2.7µM*,?,0%,3%,?
COc1ccccc1-[n+]1c(C)cc(/C=C2\Sc3ccccc3N2C)cc1C,?,17%,-28%,-25%,3%,-7%
COc1ccc(Br)c(C(=O)Nc2cc3c(cc2N2CCOCC2)n(C)c(=O)n3C)c1,-17%,·,·,-27%,-4%,-14%
CN(C)CC1CCC/C(=C\c2ccc(OC(=O)/C=C/c3ccccc3)cc2)C1=O (stereo not given),·,?,·,·,·,79µM*
COCCNc1cc(N2CCN(C3CCCCC3)CC2)c2noc3c2c1C(=O)c1ccccc1-3,11µM*,·,·,-27%,0%,-29%
S=C1SCN(Cc2cccnc2)CN1Cc1cccnc1,-4%,0%,14µM*,2%,-4%,-10%
CC1=C(C(=O)O)N2C(=O)C(NC(=O)c3nn(C)cc3Cl)C2SC1 (stereo not given),-10%,27µM*,40µM*,0%,-8%,-11%
O=C1CCC(C(=O)NCc2cccnc2)N1 (stereo not given),-6%,30µM*,11%,1%,2%,-18%
COCCNC(=O)c1onc(CSc2ccccn2)c1C(=O)NCCOC,·,-17%,·,·,·,-13%
COc1ccc(NC(=O)C2CCN(S(=O)(=O)c3ccc(N4CCCC4=O)cc3)CC2)cc1OC,·,-12%,5%,·,·,-8%
O=C(O)c1cc(N2C(=O)C=CC2=O)cc(N2C(=O)C=CC2=O)c1,·,2.7µM*,·,·,·,?
COc1cccc(-c2ccc3c(N)c(C(=O)NCc4ccc(Cl)cc4)sc3n2)c1,?,·,·,4.5µM*[quencher],10%,-3%
CCN(CC)c1ccc(N=Nc2nn(C)c(C)c2[N+](=O)[O-])cc1,16µM*,0%,-14%,?,10%,-6%
CCOC(=O)c1ccc(N2C(=O)C3CCCN3C2=S)cc1 (stereo not given),·,12µM*,·,·,·,-21%
Nc1cc(=O)nc(SCC(=O)Nc2ccc(F)cc2)n1CCc1ccccc1,-12%,·,·,-27%,-8%,18%
Cc1ccc(C2C3=C(CCCC3=O)Nc3[nH]c(=S)[nH]c(=O)c32)cc1 (stereo not given),-11%,?,7.9µM*,-4%,-3%,89µM*
COc1cc(S(=O)(=O)NCCc2c(C)[nH]c3ccc(C)cc23)ccc1Br,?,·,·,14µM*[quencher],?,10%
O=C1c2ccccc2C(Nc2ccc3c(c2)OCO3)N1Cc1ccc2c(c1)OCO2 (stereo not given),?,-1%,?,?,10%,5%
COCCCNS(=O)(=O)c1ccc(Oc2ncc(C(F)(F)F)cc2Cl)cc1,-27%,-6%,-24%,-18%,6%,10%
